Records with an inconclusive call do not appear. Calls of active or inactive are those of the source. Rule for the calls: active = hit-call score of the fitted dose curve at least 0.9, where 1 is the maximum; inconclusive = response in the unintended direction; inactive = score below 0.9.

From PubChem BioAssay (EPA / NIEHS) come the findings set out here.

Sequence of human c-Jun N-terminal Kinases (JNK2), MAPK9 (gene 5601) (P45984 whole entry, looked up): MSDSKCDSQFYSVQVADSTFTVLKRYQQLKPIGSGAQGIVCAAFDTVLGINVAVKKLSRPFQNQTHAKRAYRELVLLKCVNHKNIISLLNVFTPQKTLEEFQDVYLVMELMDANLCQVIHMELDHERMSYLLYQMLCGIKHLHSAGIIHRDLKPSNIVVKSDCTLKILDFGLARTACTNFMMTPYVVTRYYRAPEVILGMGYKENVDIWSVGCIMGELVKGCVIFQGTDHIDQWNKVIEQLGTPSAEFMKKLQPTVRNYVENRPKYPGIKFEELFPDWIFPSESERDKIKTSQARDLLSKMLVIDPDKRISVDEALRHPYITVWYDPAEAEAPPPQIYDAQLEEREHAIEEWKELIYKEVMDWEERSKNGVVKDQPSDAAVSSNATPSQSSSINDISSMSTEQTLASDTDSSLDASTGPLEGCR
Sequence of human Esterase Plasma (ES), BCHE (gene 590) (P06276 whole entry, looked up): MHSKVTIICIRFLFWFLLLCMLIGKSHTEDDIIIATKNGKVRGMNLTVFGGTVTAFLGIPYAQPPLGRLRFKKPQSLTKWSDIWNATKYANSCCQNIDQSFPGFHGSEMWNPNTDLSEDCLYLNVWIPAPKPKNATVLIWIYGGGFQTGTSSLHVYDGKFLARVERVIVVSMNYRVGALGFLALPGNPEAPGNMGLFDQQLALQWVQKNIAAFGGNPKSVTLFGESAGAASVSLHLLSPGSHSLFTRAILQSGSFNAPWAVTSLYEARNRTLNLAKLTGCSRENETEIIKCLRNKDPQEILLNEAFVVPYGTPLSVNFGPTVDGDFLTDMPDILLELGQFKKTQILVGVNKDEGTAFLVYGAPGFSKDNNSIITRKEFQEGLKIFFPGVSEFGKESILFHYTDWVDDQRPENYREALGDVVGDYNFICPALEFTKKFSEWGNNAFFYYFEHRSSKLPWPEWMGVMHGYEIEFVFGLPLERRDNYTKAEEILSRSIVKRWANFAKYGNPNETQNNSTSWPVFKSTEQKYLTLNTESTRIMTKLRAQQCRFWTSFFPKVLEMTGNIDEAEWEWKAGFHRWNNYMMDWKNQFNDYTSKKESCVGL

One experiment has as its target human Esterase Plasma (ES), BCHE (gene 590) (UniProt P06276). The experiment is described as follows: NVS_ENZ_hES: NovaScreen (NVS) Enzymatic Assay for human Esterase Plasma (ES) (AID 2283157). An outline of the steps:
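Screening ran at 25 uM in duplicate, followed by singleton concentration series reaching 50 uM for actives. Human plasma protein, colorimetric detection, 0.25 h exposure, DMSO negative control.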
Turning to `COP(=O)(OC)O/C(C)=C/C(=O)N(C)C`, the half-maximal activity concentration (AC50) (commonly the midpoint of the concentration-response curve, whichever way the signal moves) was 17.4 µM (active).
In the case of `CC1(C)CCC(=Cc2ccc(Cl)cc2)C1(O)Cn1cncn1` (stereo unspecified), the outcome was inactive.
`CCOP(=O)(OCC)Oc1nc(Cl)c(Cl)cc1Cl`: the AC50 was 0.00463 µM (active).
For `O=C(O)c1c(Cl)ccc2cc(Cl)cnc12`, the AC50 is 8.48 µM (active).
Take `CCOP(=S)(OCC)Oc1nc(Cl)n(C(C)C)n1`: the AC50 is 4.75 µM (active).
Consider `Cn1c(-c2ccccc2)cc(-c2ccccc2)[n+]1C`, for which the AC50 is 4.69 µM (active).
On the same count and under the same terms, to `Cc1nc(N(C)C)nc(OC(=O)N(C)C)c1C` belongs 16.9 µM (active).
Same read-out and setting: then `CCN(CC)C(=O)C(C)Oc1cccc2ccccc12` (stereo unspecified), with 16.7 µM (active).

The next experiment concerns the target human c-Jun N-terminal Kinases (JNK2), MAPK9 (gene 5601) (UniProt P45984). The experiment is described as follows: NVS_ENZ_hJNK2: NovaScreen (NVS) Enzymatic Assay for human c-Jun N-terminal Kinases (JNK2) (AID 2283171). An outline of the steps:
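Chemicals first tested in duplicate at 25 uM, then in singleton concentration series up to 50 uM, against extracted JNK2 enzyme. Activity loss read by fluorescence with mobility-shift separation 1 h post-dose; DMSO baseline.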
As to `O=C1C2CC=CCC2C(=O)N1SC(Cl)(Cl)Cl` (stereo unspecified), the call was inactive.
For the molecule `COC(=O)NS(=O)(=O)c1ccc(N)cc1`, the outcome was inactive.
Same read-out and setting: to `Nc1c(Cl)c(Cl)nc(C(=O)O)c1Cl` belongs “inactive”.
